Source: PubChem BioAssay AID1159580 (chemical genetic matrix, 2015)
Out of some 5,500 compounds screened, about 2,000 (36%) were called active. Another 18% or so got no clear call; they are omitted. Rule as the data show it: active = normalized growth mostly below about 0.91 (no sharp cut-off); inconclusive = no clear call, values can overlap the other calls; inactive = mostly above about 0.92. This is one part of the list.

Assay: chemical genetic growth profiling, strain panel (AID 1159580);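 also: tested at 20 µM; growth read once vehicle control cultures reached saturation at 30 °C; 1 = growth at the plate median or of vehicle wells; lower values mean less growth of the strain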
Details: S. cerevisiae deletion strains, growth OD
[1] = locus YMR307W, strain GAS1, hits give low values
[2] = locus YNL322C, strain KRE1, hits give low values

Measured: normalized growth

NC(N)=NCc1cccc(I)c1
inactive: locus YAL040C, strain CLN3, hits give low values 0.995 | locus YCL061C, strain MRC1 (second series), hits give low values 0.991 | locus YDR150W, strain NUM1, hits give low values 1.01 | locus YDR363W, strain ESC2, hits give low values 1 | locus YER002W, strain NOP16, hits give low values 1 | [1] 0.997 | locus YNL128W, strain TEP1, hits give low values 1.02 | locus YNL175C, strain NOP13, hits give low values 1.01 | locus YNL197C, strain WHI3, hits give low values 0.987 | locus YNL224C, strain SQS1, hits give low values 1.01 | [2] 0.982 | locus YOR083W, strain WHI5 (second series), hits give low values 0.99 | locus YPL055C, strain LGE1, hits give low values 1.02

C=C(C)C1Cc2c(ccc(C(=O)O)c2O)O1 (stereo not drawn)
inactive: locus YBR021W, strain FUR4, hits give low values 0.931 | locus YBR229C, strain ROT2, hits give low values 0.984 | locus YCL029C, strain bik1, hits give low values 0.979 | locus YDL035C, strain GPR1, hits give low values 1.03 | locus YDL074C, strain BRE1, hits give low values 1.02 | locus YDL101C, strain DUN1, hits give low values 1.02 | locus YDL134C, strain PPH21, hits give low values 1.03 | locus YDL192W, strain arf1, hits give low values 0.965 | locus YDR101C, strain arx1, hits give low values 0.954 | locus YDR162C, strain NBP2, hits give low values 1.03 | locus YDR318W, strain mcm21, hits give low values 0.963 | locus YDR388W, hits give low values 0.953 | locus YDR502C, strain sam2, hits give low values 0.979 | locus YEL061C, strain CIN8, hits give low values 0.991 | locus YER110C, hits give low values 0.944 | locus YER155C, strain BEM2, hits give low values 0.946 | locus YER167W, strain BCK2, hits give low values 1 | locus YGL078C, strain dbp3, hits give low values 0.932 | locus YGL086W, strain mad1, hits give low values 0.982 | locus YGL248W, strain PDE1, hits give low values 1 | locus YGR135W, strain pre9, hits give low values 0.969 | locus YGR252W, strain gcn5, hits give low values 0.871 | locus YHR030C, strain SLT2, hits give low values 0.982 | locus YHR079C, strain IRE1 (second series), hits give low values 0.948 | locus YHR094C, strain hxt1, hits give low values 0.944 | locus YHR129C, strain ARP1, hits give low values 0.993 | locus YHR200W, strain rpn10, hits give low values 0.958 | locus YIL066C, strain RNR3, hits give low values 1.03 | locus YIL073C, strain SPO22, hits give low values 1.05 | locus YIR030C, strain dcg1, hits give low values 0.957 | locus YJL095W, strain BCK1, hits give low values 1.04 | locus YJL134W, strain LCB3, hits give low values 0.979 | locus YJL168C, strain set2, hits give low values 0.946 | locus YJL187C, strain SWE1 (second series), hits give low values 1.02 | locus YJR043C, strain POL32, hits give low values 1.02 | locus YJR075W, strain HOC1, hits give low values 1.01 | locus YKL085W, strain MDH1 (second series), hits give low values 0.931 | locus YKL085W, strain MDH1, hits give low values 0.931 | locus YKL190W, strain CNB1, hits give low values 0.998 | locus YKR001C, strain vps1, hits give low values 0.901 | locus YLR039C, strain RIC1, hits give low values 1.07 | locus YLR058C, strain SHM2, hits give low values 1 | locus YLR102C, strain apc9, hits give low values 0.942 | locus YLR262C, strain YPT6, hits give low values 1.08 | locus YLR268W, strain sec22, hits give low values 0.99 | locus YLR330W, strain CHS5, hits give low values 0.976 | locus YLR342W, strain FKS1 (second series), hits give low values 0.998 | locus YLR371W, strain rom2, hits give low values 0.957 | locus YLR418C, strain cdc73, hits give low values 0.957 | locus YML016C, strain PPZ1, hits give low values 0.987 | locus YML032C, strain rad52, hits give low values 0.988 | locus YML124C, strain tub3, hits give low values 0.957 | locus YMR078C, strain ctf18, hits give low values 0.923 | locus YMR223W, strain ubp8, hits give low values 0.98 | [1] 0.972 | locus YNL067W, strain RPL9B, hits give low values 1.01 | locus YNL233W, strain BNI4, hits give low values 1.01 | locus YNL250W, strain rad50, hits give low values 0.911 | locus YNL307C, strain MCK1, hits give low values 0.95 | [2] 0.993 | locus YNR052C, strain pop2, hits give low values 0.971 | locus YOL012C, strain htz1 1.06 | locus YOL147C, strain pex11, hits give low values 0.955 | locus YOR061W, strain CKA2, hits give low values 0.995 | locus YOR069W, strain VPS5, hits give low values 0.99 | locus YOR136W, strain idh2, hits give low values 0.985 | locus YOR144C, strain elg1, hits give low values 0.948 | locus YOR184W, strain ser1, hits give low values 0.989 | locus YOR316C, strain cot1, hits give low values 0.939 | locus YPR119W, strain clb2, hits give low values 0.943 | locus YPR141C, strain kar3, hits give low values 0.918 | locus YPR163C, strain tif3, hits give low values 0.968 | locus YPR167C, strain met16, hits give low values 0.963 | strain wtn01, hits give low values 0.972
active: locus YDL185W, strain tfp1, hits give low values 0.86 | locus YIL125W, strain kgd1, hits give low values 0.91 | locus YKL009W, strain mrt4, hits give low values 0.865 | locus YKL068W, hits give low values 0.91 | locus YNL271C, strain bni1, hits give low values 0.9 | locus YNL298W, strain CLA4, hits give low values 0.795
